Measurements: the supplement of paper PMC7411054

What was measured:
Conditions in all cases: treatment time: 24 h
A549-GM130-SQSTM1 [1] = experiment: lowest phenotypically active concentration; higher = less potent
How it was run: (§1)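 Cells from fifteen gene-edited reporter lines (A549, HepG2 and WPMY1) were treated for 24 h at 0.3, 1, 3 or 9 µM and imaged live, four wells per condition. Features were normalised per well to solvent control wells. A condition deviated if ≥3 of 4 wells passed the 95th percentile of control Euclidean distances and was reproducible if its median replicate Pearson correlation beat the 95th percentile of non-replicates; phenotypic activity needed both.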

HepG2-CANX-COX4 [2] = experiment: as above
How it was run: as §1

HepG2-GM130-SQSTM1 [3] = experiment: as above
How it was run: as §1

WPMY1-GM130-SQSTM1 [4] = experiment: as above
How it was run: as §1

WPMY1-TP53BP1-CLTA [5] = experiment: as above
How it was run: as §1

A549-ACTB-RAB5A = experiment: phenotypically active (imaging signature differs from DMSO and reproducible) at any of 0.3-9 uM (binary (1 = active, 0 = inactive)); higher = active
How it was run: as §1

A549-CANX-COX4 = experiment: as above
How it was run: as §1

A549-GM130-SQSTM1 [6] = experiment: as above
How it was run: as §1

A549-TP53BP1-CLTA = experiment: as above
How it was run: as §1

A549-TUBA1B-RELA = experiment: as above
How it was run: as §1

HepG2-ACTB-RAB5A = experiment: as above
How it was run: as §1

HepG2-CANX-COX4 [7] = experiment: as above
How it was run: as §1

HepG2-GM130-SQSTM1 [8] = experiment: as above
How it was run: as §1

HepG2-TP53BP1-CLTA = experiment: as above
How it was run: as §1

HepG2-TUBA1B-RELA = experiment: as above
How it was run: as §1

WPMY1-ACTB-RAB5A = experiment: as above
How it was run: as §1

WPMY1-CANX-COX4 = experiment: as above
How it was run: as §1

WPMY1-GM130-SQSTM1 [9] = experiment: as above
How it was run: as §1

WPMY1-TP53BP1-CLTA [10] = experiment: as above
How it was run: as §1

WPMY1-TUBA1B-RELA = experiment: as above
How it was run: as §1

CCCCCC[C@H]1C(=O)O[C@H](C)[C@H](NC(=O)c2cccc(NC=O)c2O)C(=O)O[C@@H](C)[C@@H]1OC(=O)CC(C)C [antimycin a]
active: phenotypically active (A549-ACTB-RAB5A) 1 | phenotypically active (A549-CANX-COX4) 1 | phenotypically active (A549-GM130-SQSTM1 [6]) 1 | phenotypically active (A549-TP53BP1-CLTA) 1 | phenotypically active (A549-TUBA1B-RELA) 1 | phenotypically active (HepG2-ACTB-RAB5A) 1 | phenotypically active (HepG2-CANX-COX4 [7]) 1 | phenotypically active (HepG2-GM130-SQSTM1 [8]) 1 | phenotypically active (HepG2-TP53BP1-CLTA) 1 | phenotypically active (HepG2-TUBA1B-RELA) 1 | phenotypically active (WPMY1-ACTB-RAB5A) 1 | phenotypically active (WPMY1-CANX-COX4) 1 | phenotypically active (WPMY1-GM130-SQSTM1 [9]) 1 | phenotypically active (WPMY1-TP53BP1-CLTA [10]) 1 | phenotypically active (WPMY1-TUBA1B-RELA) 1
1 µM: lowest phenotypically active concentration (WPMY1-GM130-SQSTM1 [4])
≤ 0.3 µM: lowest phenotypically active concentration (A549-GM130-SQSTM1 [1]) | lowest phenotypically active concentration (HepG2-CANX-COX4 [2]) | lowest phenotypically active concentration (HepG2-GM130-SQSTM1 [3]) | lowest phenotypically active concentration (WPMY1-TP53BP1-CLTA [5])

COc1ccc2c(c1)/C(=C/c1c[nH]cn1)C(=O)N2
≤ 0.3 µM: lowest phenotypically active concentration (HepG2-GM130-SQSTM1 [3])
1 µM: lowest phenotypically active concentration (A549-GM130-SQSTM1 [1]) | lowest phenotypically active concentration (HepG2-CANX-COX4 [2]) | lowest phenotypically active concentration (WPMY1-GM130-SQSTM1 [4]) | lowest phenotypically active concentration (WPMY1-TP53BP1-CLTA [5])
active: phenotypically active (A549-ACTB-RAB5A) 1 | phenotypically active (A549-CANX-COX4) 1 | phenotypically active (A549-GM130-SQSTM1 [6]) 1 | phenotypically active (A549-TP53BP1-CLTA) 1 | phenotypically active (A549-TUBA1B-RELA) 1 | phenotypically active (HepG2-ACTB-RAB5A) 1 | phenotypically active (HepG2-CANX-COX4 [7]) 1 | phenotypically active (HepG2-GM130-SQSTM1 [8]) 1 | phenotypically active (HepG2-TP53BP1-CLTA) 1 | phenotypically active (HepG2-TUBA1B-RELA) 1 | phenotypically active (WPMY1-ACTB-RAB5A) 1 | phenotypically active (WPMY1-CANX-COX4) 1 | phenotypically active (WPMY1-GM130-SQSTM1 [9]) 1 | phenotypically active (WPMY1-TP53BP1-CLTA [10]) 1 | phenotypically active (WPMY1-TUBA1B-RELA) 1

CC[C@@H]1C=CC=CC[C@H](C)[C@@H](O)[C@](C)(O)C(=O)[C@H](C)[C@@H](O)[C@H](C)C(=O)[C@H](C)[C@@H](O)[C@H](C)C=CC(=O)O[C@H]2[C@@H](C)[C@@H](CC1)O[C@@]1(CC[C@@H](C)[C@@H](C[C@H](C)O)O1)[C@@H]2C [Oligomycin A]
≤ 0.3 µM: lowest phenotypically active concentration (A549-GM130-SQSTM1 [1]) | lowest phenotypically active concentration (HepG2-CANX-COX4 [2]) | lowest phenotypically active concentration (HepG2-GM130-SQSTM1 [3])
active: phenotypically active (A549-ACTB-RAB5A) 1 | phenotypically active (A549-CANX-COX4) 1 | phenotypically active (A549-GM130-SQSTM1 [6]) 1 | phenotypically active (A549-TP53BP1-CLTA) 1 | phenotypically active (A549-TUBA1B-RELA) 1 | phenotypically active (HepG2-ACTB-RAB5A) 1 | phenotypically active (HepG2-CANX-COX4 [7]) 1 | phenotypically active (HepG2-GM130-SQSTM1 [8]) 1 | phenotypically active (HepG2-TP53BP1-CLTA) 1 | phenotypically active (HepG2-TUBA1B-RELA) 1 | phenotypically active (WPMY1-CANX-COX4) 1
inactive: phenotypically active (WPMY1-ACTB-RAB5A) 0 | phenotypically active (WPMY1-GM130-SQSTM1 [9]) 0 | phenotypically active (WPMY1-TP53BP1-CLTA [10]) 0 | phenotypically active (WPMY1-TUBA1B-RELA) 0

COc1ccc(C[C@H]2NC[C@H](O)[C@H]2OC(C)=O)cc1 [Anisomycin]
≤ 0.3 µM: lowest phenotypically active concentration (A549-GM130-SQSTM1 [1]) | lowest phenotypically active concentration (HepG2-CANX-COX4 [2]) | lowest phenotypically active concentration (HepG2-GM130-SQSTM1 [3]) | lowest phenotypically active concentration (WPMY1-GM130-SQSTM1 [4]) | lowest phenotypically active concentration (WPMY1-TP53BP1-CLTA [5])
active: phenotypically active (A549-ACTB-RAB5A) 1 | phenotypically active (A549-CANX-COX4) 1 | phenotypically active (A549-GM130-SQSTM1 [6]) 1 | phenotypically active (A549-TP53BP1-CLTA) 1 | phenotypically active (A549-TUBA1B-RELA) 1 | phenotypically active (HepG2-ACTB-RAB5A) 1 | phenotypically active (HepG2-CANX-COX4 [7]) 1 | phenotypically active (HepG2-GM130-SQSTM1 [8]) 1 | phenotypically active (HepG2-TP53BP1-CLTA) 1 | phenotypically active (HepG2-TUBA1B-RELA) 1 | phenotypically active (WPMY1-ACTB-RAB5A) 1 | phenotypically active (WPMY1-CANX-COX4) 1 | phenotypically active (WPMY1-GM130-SQSTM1 [9]) 1 | phenotypically active (WPMY1-TP53BP1-CLTA [10]) 1 | phenotypically active (WPMY1-TUBA1B-RELA) 1

O=C1NC(=O)c2c1c1c3ccccc3n3c1c1c2c2ccccc2n1C1CCC3O1
active: phenotypically active (A549-ACTB-RAB5A) 1 | phenotypically active (A549-GM130-SQSTM1 [6]) 1 | phenotypically active (A549-TUBA1B-RELA) 1 | phenotypically active (HepG2-TP53BP1-CLTA) 1 | phenotypically active (WPMY1-ACTB-RAB5A) 1 | phenotypically active (WPMY1-CANX-COX4) 1 | phenotypically active (WPMY1-GM130-SQSTM1 [9]) 1 | phenotypically active (WPMY1-TP53BP1-CLTA [10]) 1
inactive: phenotypically active (A549-CANX-COX4) 0 | phenotypically active (A549-TP53BP1-CLTA) 0 | phenotypically active (HepG2-ACTB-RAB5A) 0 | phenotypically active (HepG2-CANX-COX4 [7]) 0 | phenotypically active (HepG2-GM130-SQSTM1 [8]) 0 | phenotypically active (HepG2-TUBA1B-RELA) 0 | phenotypically active (WPMY1-TUBA1B-RELA) 0
9 µM: lowest phenotypically active concentration (WPMY1-TP53BP1-CLTA [5])
≤ 0.3 µM: lowest phenotypically active concentration (A549-GM130-SQSTM1 [1]) | lowest phenotypically active concentration (WPMY1-GM130-SQSTM1 [4])
